Rows were chosen to be rich in hits. Some 1.3% of all compounds tested hit in one or more screens of this group.
CCHF vOTU inh-1 = CCHFV vOTU protease inhibitors, primary screen, biochemical, Pep-AMC substrate, fluorescence; Crimean-Congo hemorrhagic fever virus L polyprotein viral ovarian tumor (vOTU) protease …; 370,000 tested, 0.55% active; AID 651958, 2012; inhibition, % at 11.5 µM; also: 0% = vehicle wells with enzyme and 100% = no enzyme wells
PriA SSB inh = inhibitors of Klebsiella pneumoniae PriA binding to SSB C-terminal tail, primary screen, biochemical, AlphaScreen. 430,000 tested, 0.6% active. inhibition, % at 33 µM. AlphaScreen SSBct-PriA binding, biotinylated peptide; in the data active = inhibition mostly above about 37%, no sharp cut-off; inactive = mostly below about 20%;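 also: plate controls were negative control peptide for no effect and reference peptide for full effect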
SARS 3CLpro inh = SARS-CoV 3CLpro protease inhibitors, primary screen, biochemical, quenched FRET. 290,000 tested, 0.14% active. recombinant SARS-CoV 3CLpro, quenched FRET peptide cleavage. Replicase polyprotein 1ab (Severe acute respiratory syndrome coronavirus), P0C6X7. inhibition, % at 6 µM; in the data active = inhibition above about 12%
Mtb hypoxia rep = PubChem AID 1159583 | M. tuberculosis hypoxia-regulated fluorescent reporter, fluorescence | fluorescence inhibition, % (test concentration not listed) | 300,000 tested, 0.1% active; in the data active = fluorescence inhibition mostly above about 23%, no sharp cut-off; inactive = mostly below about 17%
VHR inh abs = VHR1 phosphatase inhibitors, primary screen, biochemical, absorbance, uHTS. Dual specificity protein phosphatase 3 (Homo sapiens), P51452. recombinant VHR phosphatase, pNPP absorbance. inhibition, % at 13.3 µM. 290,000 tested, 0.52% active. AID 1654, 2009; in the data active = inhibition above about 50%
Target sequence (P51452 whole entry, looked up): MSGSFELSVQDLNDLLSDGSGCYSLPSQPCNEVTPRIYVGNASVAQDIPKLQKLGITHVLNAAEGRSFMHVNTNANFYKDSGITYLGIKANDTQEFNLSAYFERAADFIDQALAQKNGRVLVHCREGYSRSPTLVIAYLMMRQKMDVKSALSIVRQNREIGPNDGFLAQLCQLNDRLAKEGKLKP
CCHF vOTU inh-2 = CCHFV vOTU protease inhibitors, confirmation, biochemical, Pep-AMC substrate, fluorescence. shares compounds with CCHF vOTU inh-1. Recombinant CCHFV vOTU. inhibition, % at 11.5 µM. 1,900 tested, 17% active. AID 686976, 2013
* hit, by the source's call; . = not tested or not shown. Rule as the data show it, unless noted: active = inhibition above about 30%; inactive = the rest.

SMILES	CCHF vOTU inh-1	PriA SSB inh	SARS 3CLpro inh	Mtb hypoxia rep	VHR inh abs	CCHF vOTU inh-2
CC(C)C(=O)N1CCO[C@H](c2ccccc2)C1	.	-6	.	.	.	.
COc1ccc(-n2c(=O)c3sc4ccccc4c3n(Cc3cccc(C(F)(F)F)c3)c2=O)cc1	.	-2	.	.	.	.
Cc1ccccc1-c1cc(=O)c2c(O)cccc2o1	35*	5	.	2	10	-2
CO/N=C/c1ccc(N2CCOCC2)c([N+](=O)[O-])c1	4	.	0	.	9	.
O=C(NC(=S)NC1CCS(=O)(=O)C1)c1ccccc1 (stereo not given)	12	-2	-1	4	2	.
COC(CNC(=O)C(=O)Nc1ccccc1C(F)(F)F)c1ccco1 (stereo not given)	.	-7	.	.	.	.
O=C1CCc2cc(S(=O)(=O)NCc3ccnc(-c4ccsc4)c3)cc3c2N1CC3	.	-7	.	.	.	.
O=C(CN1C(=O)COc2ccccc21)NCCCN1CCCC1	4	-9	1	9	-4	.
CSC1=N/C(=C\c2ccc(C)o2)C(=O)S1	30*	-1	-2	11	3	-8
CC(=O)Nc1ccc(S(=O)(=O)NC2=C(N3CCN(c4ccc(F)cc4)CC3)C(=O)c3ccccc3C2=O)cc1	77*	73	3	5	29	69*
CCOC(=O)c1ccc(NC(=O)CSc2ncnc3c2oc2ccccc23)cc1	.	-17	.	.	.	.
Cc1ccc(CNC(=O)Cn2nc3ccc(SCc4ccc(Cl)cc4)nn3c2=O)cc1	.	-4	.	.	.	.
Nc1ccc2c(O)cc(S(=O)(=O)O)cc2c1	52*	7	.	11	.	-40
COc1cc(/C=C2\SC(=S)N(CC(=O)O)C2=O)ccc1OS(=O)(=O)c1ccc(C)cc1	54*	1	.	-1	.	8
O=c1oc2ccccc2c(Nc2cc3ccccc3cc2O)c1[N+](=O)[O-]	30*	23	4	20	-7	-10
N#Cc1c(NC(=O)c2ccc(-c3nc4ccccc4s3)s2)sc2c1CCN(Cc1ccccc1)C2	.	6	.	.	.	.
CCCc1cc(=O)[nH]c(-n2nc(C)cc2C)n1	.	12	.	.	.	.
CCCCCn1c(=O)c(C(=O)NCCc2ccccc2)c(O)c2ccccc21	-13	-24	4	8	16	.
C[C@@H]1CCCCO[C@@H](CN(C)C(=O)Nc2ccccc2)[C@@H](C)CN([C@H](C)CO)C(=O)c2cc(N(C)C)ccc2O1	31*	.	.	.	.	-19
CN1CCc2nc(SCC(=O)Nc3cccc(F)c3)c(C#N)c(-c3cccs3)c2C1	-11	14	1	-9	37	.
COc1cc(NCCCNC(C)C)c2nccc(C)c2c1	57*	33	.	-4	.	29
COc1ccc(S(=O)(=O)N2CCCC2C(=O)Nc2cccc3c2C(=O)N(C)C3=O)cc1 (stereo not given)	.	-15	.	.	.	.
C(=NN=C(NN=Cc1cccs1)NN=Cc1cccs1)c1cccs1	33*	-5	.	14	.	2
Cc1cccc(NC(=O)C(=O)O)n1	.	-8	.	.	.	.
COc1cc(CNc2ncnc3c2ncn3[C@H]2CN(Cc3cccc(C(F)(F)F)c3)C[C@@H](CO)O2)cc(OC)c1OC	31*	.	.	.	.	-9
SMILES	CCHF vOTU inh-1	PriA SSB inh	SARS 3CLpro inh	Mtb hypoxia rep	VHR inh abs	CCHF vOTU inh-2
Cn1c(-c2ccc3nc(N)sc3c2)nc2cc(N)ccc21	34*	9	-4	10	26	-38
CC1(C(=O)NCc2cccc(C(F)(F)F)c2)CCN1Cc1ccc(-c2ccccc2)o1 (stereo not given)	34*	.	.	.	.	18
COc1ccc(OC)c(Nc2nc(NCc3ccco3)nc3c2cnn3-c2ccccc2)c1	.	1	.	.	.	.
Cc1[nH]cnc1CN1CCc2c(c3ccccc3n2C)C1=O	72*	0	.	-4	.	24
Cc1cccc(Oc2cc(NC(=O)Cn3cnc([N+](=O)[O-])n3)cc([N+](=O)[O-])c2)c1	33*	25	6	-3	1	-3
CCN1CCN(C(=S)c2ccc(O)cc2)CC1	10	-26	-1	4	47	.
N#C/C(=C/c1ccc([N+](=O)[O-])cc1)C(N)=O	34*	0	1	.	6	-24
COc1cc([N+](=O)[O-])cc(C=NNC(=O)Cn2cncn2)c1O	.	23	.	6	.	.
OC(c1ccc(F)c(F)c1)c1ncc(-c2cccc(C(F)(F)F)c2)[nH]1 (stereo not given)	10	.	.	.	.	.
Cc1ccc(-n2cc[nH]c(=S)c2=O)cc1	.	0	.	.	.	.
COc1cc(Cl)c(C)cc1NC(=O)CN1C(=O)C2CCCCC2C1=O (stereo not given)	32*	-8	.	5	.	-14
COc1ncccc1C(=O)NCCNS(=O)(=O)c1cn(C)cn1	.	-9	.	.	.	.
Nc1ccc2c(c1)C(=O)C(=O)c1ccccc1-2	101*	14	-2	.	17	97*
CCCCC(CC)C(=O)Oc1ccc(O)c(C(C)(C)C)c1 (stereo not given)	31*	-18	3	.	-17	16
Cc1ccc(N2CCN(C(=O)N3CCCCC3)CC2)cc1Cl	.	4	.	.	.	.
O=C(Cc1csc(SCC(=O)Nc2ccc(F)cc2)n1)NCc1cccs1	.	-12	.	.	.	.
Cn1nc(C2CCN(CC(=O)NCc3ccco3)CC2)n(C2CC2)c1=O	.	-11	.	.	.	.
CC(=O)C(C(C)=O)C1(O)C(=O)c2ccccc2C1=O	101*	-4	8	6	-7	-12
N#CCCN(C(=O)COC(=O)CCc1c[nH]c2ccccc12)c1ccccc1	36*	1	.	5	.	-10
CSc1ncccc1C(=O)NCC[C@H](O)c1ccc2c(c1)OCO2	.	-7	.	.	.	.
COCC(=O)Nc1cc(C)cn(Cc2cccc(C(F)(F)F)c2)c1=O	6	-6	-6	-21	-3	.
O=C(O)c1cccc(Nc2ccncc2[N+](=O)[O-])c1	30*	-7	2	-1	.	-11
O=C1c2ccccc2C(=O)N1OCc1cccc(Cl)c1	-3	-2	7	11	-28	.
CCCCn1c(N)c(N(CC(C)C)C(=O)CSc2nn(-c3ccc(F)cc3)c(=S)s2)c(=O)[nH]c1=O	38*	-2	.	12	.	-29
COc1ccc(S(=O)(=O)NCC2CCCN2c2ccccc2)cc1Cl (stereo not given)	.	-1	.	.	.	.
O=C(O)c1ccc(O)cn1	.	88	.	.	.	.
O=C(COC(=O)c1ccc([N+](=O)[O-])s1)c1ccc[nH]1	58*	-4	.	.	.	49*
CCOC(=O)C1(CCCc2ccccc2)CCN(C(=O)Cc2nonc2C)CC1	31*	-10	-1	16	18	-2
